In PubChem BioAssay (EPA / NIEHS):
Calls of active or inactive are those of the source. The calls were made as follows: active = hit-call score of the fitted dose curve at least 0.9, where 1 is the maximum; inactive = score below 0.9.

Key:
[1] = read-out: Macrophage colony-stimulating factor (MCSF), CSF1 (gene 1435); assay: BSK_hDFCGF_MCSF: BioMAP Diversity Plus: hDFCGF Assay for Macrophage colony-stimulating factor (MCSF) Biomarker Activity (AID 2283060); conditions: primary human foreskin fibroblasts; actives raise or lower the signal
Summary of the method: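 M-CSF levels read by ELISA at 24 h post-dosing in human skin fibroblasts. Parallel cultures stained with SRB assessed cytotoxicity at the same time point; response fitted in both directions against the DMSO baseline.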

[2] = BSK_hDFCGF_SRB: Viability Assessment in the BioMAP Diversity Plus: hDFCGF Assay (AID 2283061); conditions: primary human foreskin fibroblasts;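 also: cells exposed to compound for 24 h before the read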
Summary of the method: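 Viability was read as total protein: after 10% TCA fixation, wells were stained with 0.1% sulforhodamine B and read at 560 nm. Primary human foreskin fibroblasts were dosed for 24 h, with bidirectional fitting versus DMSO.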

[3] = read-out: Monokine induced gamma interferon (MIG), CXCL9 (gene 4283); assay: BSK_hDFCGF_MIG: BioMAP Diversity Plus: hDFCGF Assay for Monokine induced gamma interferon (MIG) Biomarker Activity (AID 2283063); conditions: primary human foreskin fibroblasts; actives raise or lower the signal
Summary of the method: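 Human primary foreskin fibroblasts in the hDFCGF system, exposed to test chemical for 24 h; MIG measured by ELISA. Bidirectional curve fitting against DMSO negative control as activity baseline.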

[4] = read-out: Matrix Metallopeptidase 1 (MMP1), MMP1 (gene 4312); assay: BSK_hDFCGF_MMP1: BioMAP Diversity Plus: hDFCGF Assay for Matrix Metallopeptidase 1 (MMP1) Biomarker Activity (AID 2283064); conditions: primary human foreskin fibroblasts; actives raise or lower the signal
Summary of the method: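 hDFCGF primary fibroblasts (human foreskin); chemical added; 24 h; MMP1 by ELISA; bidirectional fit vs DMSO.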

[5] = read-out: Plasminogen activator inhibitor-1 (PAI1), SERPINE1 (gene 5054); assay: BSK_hDFCGF_PAI1: BioMAP Diversity Plus: hDFCGF Assay for Plasminogen activator inhibitor-1 (PAI1) Biomarker Activity (AID 2283066); conditions: primary human foreskin fibroblasts; actives raise or lower the signal
Summary of the method: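 Human foreskin fibroblast primary cells, 24 h chemical exposure; PAI-1 measured by ELISA. Bidirectional fitting relative to DMSO; parallel cultures stained with SRB for total protein to flag overt cytotoxicity.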

[6] = read-out: Intercellular Adhesion Molecule 1 (ICAM1), ICAM1 (gene 3383); assay: BSK_KF3CT_ICAM1: BioMAP Diversity Plus: KF3CT Assay for Intercellular Adhesion Molecule 1 (ICAM1) Biomarker Activity (AID 2283067); conditions: primary human keratinocytes with fibroblasts; actives raise or lower the signal
Summary of the method: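 Cell-surface ICAM-1 was measured by ELISA 24 h after dosing primary human skin keratinocytes co-cultured with fibroblasts. Parallel SRB staining tracked overt cytotoxicity. Gain or loss of signal was fitted relative to DMSO.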

[7] = read-out: Interferon-gamma inducible Protein 10 (IP10), CXCL10 (gene 3627); assay: BSK_KF3CT_IP10: BioMAP Diversity Plus: KF3CT Assay for Interferon-gamma inducible Protein 10 (IP10) Biomarker Activity (AID 2283068); conditions: primary human keratinocytes with fibroblasts; actives raise or lower the signal
Summary of the method: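 In a primary skin co-culture of keratinocytes and fibroblasts, IP-10 is quantified by ELISA at 24 h after dosing. SRB staining of parallel wells monitors overt toxicity. Curves are fitted both directions against DMSO.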

[8] = BSK_KF3CT_SRB: Viability Assessment in the BioMAP Diversity Plus: KF3CT Assay (AID 2283069); conditions: primary human keratinocytes with fibroblasts;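 also: total protein by sulforhodamine B staining as a cytotoxicity measure; read 24 h after compound addition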
Summary of the method: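 Keratinocytes co-cultured with foreskin fibroblasts (human primary); chemical added, 24 h; fix 10% TCA, stain 0.1% SRB, A560. Bidirectional fit vs DMSO.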

[9] = read-out: Interleukin-1 alpha (IL1a), IL1A (gene 3552); assay: BSK_KF3CT_IL1a: BioMAP Diversity Plus: KF3CT Assay for Interleukin-1 alpha (IL1a) Biomarker Activity (AID 2283070); conditions: primary human keratinocytes with fibroblasts; actives raise or lower the signal
Summary of the method: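 Chemicals were dosed onto co-cultured human keratinocytes and foreskin fibroblasts, IL-1a was quantified by ELISA at 24 h, and activity was fitted in both directions relative to DMSO controls.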

[10] = read-out: TIMP metallopeptidase inhibitor 2 (TIMP2), TIMP2 (gene 7077); assay: BSK_KF3CT_TIMP2: BioMAP Diversity Plus: KF3CT Assay for TIMP metallopeptidase inhibitor 2 (TIMP2) Biomarker Activity (AID 2283071); conditions: primary human keratinocytes with fibroblasts; actives raise or lower the signal
Summary of the method: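 Co-culture of human primary keratinocytes and foreskin fibroblasts, measured 24 h after chemical dosing. TIMP-2 quantified by ELISA and fitted in both directions relative to DMSO. Cytotoxicity checked in parallel cultures by SRB total-protein staining.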

[11] = read-out: C-C motif chemokine 2 (Homo sapiens) (UniProt P13500); assay: BSK_KF3CT_MCP1: BioMAP Diversity Plus: KF3CT Assay for Monocyte Chemoattractant Protein 1 (MCP1/CCL2) Biomarker Activity (AID 2283073); conditions: primary human keratinocytes with fibroblasts; actives raise or lower the signal
Summary of the method: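 ELISA read-out of MCP-1, 24 h post-dose, in primary human skin keratinocytes co-cultured with fibroblasts. Parallel SRB staining monitors cytotoxicity; changes fitted both directions relative to DMSO.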

[12] = read-out: Matrix Metallopeptidase 9 (MMP9), MMP9 (gene 4318); assay: BSK_KF3CT_MMP9: BioMAP Diversity Plus: KF3CT Assay for Matrix Metallopeptidase 9 (MMP9) Biomarker Activity (AID 2283074); conditions: primary human keratinocytes with fibroblasts; actives raise or lower the signal
Summary of the method: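 Human keratinocyte/foreskin fibroblast co-culture; compound added; 24 h; MMP-9 by ELISA; bidirectional fit vs DMSO baseline.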

[13] = read-out: urokinase plasminogen activator (uPA), PLAU (gene 5328); assay: BSK_KF3CT_uPA: BioMAP Diversity Plus: KF3CT Assay for urokinase plasminogen activator (uPA) Biomarker Activity (AID 2283075); conditions: primary human keratinocytes with fibroblasts; actives raise or lower the signal
Summary of the method: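 ELISA readout of uPA, analyzed for signal gain or loss relative to DMSO, from a human primary keratinocyte–foreskin fibroblast co-culture measured 24 h after chemical treatment.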

CD40, CD40 (gene 958) = assay: BSK_LPS_CD40: BioMAP Diversity Plus: LPS Assay for CD40 Biomarker Activity (AID 2283076); conditions: primary human HUVEC with PBMC; actives raise or lower the signal
Summary of the method: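 In the LPS system of human endothelial cells with peripheral blood mononuclear cells, CD40 levels were read by ELISA 24 h post-treatment. Signal changes in either direction were fitted against the DMSO baseline, with parallel SRB protein staining.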

[14] = read-out: E-selectin (Homo sapiens) (UniProt P16581); assay: BSK_LPS_Eselectin: BioMAP Diversity Plus: LPS Assay for Eselectin Biomarker Activity (AID 2283077); conditions: primary human HUVEC with PBMC; actives raise or lower the signal
Summary of the method: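 E-selectin ELISA on LPS-stimulated endothelial cell/PBMC co-cultures, read 24 h post-treatment; gains and losses fitted against DMSO. Parallel SRB staining (0.1% SRB after 10% TCA fixation, 560 nm) flags overt cytotoxicity.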

[15] = read-out: Interleukin-8 (IL8), CXCL8 (gene 3576); assay: BSK_LPS_IL8: BioMAP Diversity Plus: LPS Assay for Interleukin-8 (IL8) Biomarker Activity (AID 2283078); conditions: primary human HUVEC with PBMC; actives raise or lower the signal
Summary of the method: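 ELISA read-out of IL-8 after 24 h chemical treatment of LPS-activated endothelial/PBMC human primary co-cultures. Changes either up or down relative to DMSO; overt cytotoxicity checked by sulforhodamine B staining in parallel wells.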

[16] = read-out: Vascular cell adhesion molecule 1 (VCAM1), VCAM1 (gene 7412); assay: BSK_hDFCGF_VCAM1: BioMAP Diversity Plus: hDFCGF Assay for Vascular cell adhesion molecule 1 (VCAM1) Biomarker Activity (AID 2283065); conditions: primary human foreskin fibroblasts; actives raise or lower the signal
Summary of the method: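 ELISA readout of VCAM-1 on human dermal fibroblast primary cultures, 24 h after chemical exposure. Gain or loss of signal fitted in both directions against DMSO baseline.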

[17] = read-out: Transforming growth factor beta 1 (TGFb1), TGFB1 (gene 7040); assay: BSK_KF3CT_TGFb1: BioMAP Diversity Plus: KF3CT Assay for Transforming growth factor beta 1 (TGFb1) Biomarker Activity (AID 2283072); conditions: primary human keratinocytes with fibroblasts; actives raise or lower the signal
Summary of the method: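 Human keratinocyte/foreskin fibroblast co-culture; TGF-b1 measured by ELISA 24 h after dosing, fitted bidirectionally versus DMSO. Cytotoxicity checked in parallel cultures by total protein (SRB staining, 560 nm).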

[18] = BSK_LPS_SRB: Viability Assessment in the BioMAP Diversity Plus: LPS Assay (AID 2283079); conditions: primary human HUVEC with PBMC;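 also: total protein by sulforhodamine B absorbance as a cytotoxicity measure; measured one day after compound addition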
Summary of the method: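 SRB viability endpoint: cells fixed with 10% TCA, stained with 0.1% SRB, read at 560 nm, 24 h post-dose. HUVEC/PBMC co-culture; signal change in either direction scored relative to DMSO.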

Measured: outcome

Chain of E-selectin (Homo sapiens) (P16581 whole entry, looked up): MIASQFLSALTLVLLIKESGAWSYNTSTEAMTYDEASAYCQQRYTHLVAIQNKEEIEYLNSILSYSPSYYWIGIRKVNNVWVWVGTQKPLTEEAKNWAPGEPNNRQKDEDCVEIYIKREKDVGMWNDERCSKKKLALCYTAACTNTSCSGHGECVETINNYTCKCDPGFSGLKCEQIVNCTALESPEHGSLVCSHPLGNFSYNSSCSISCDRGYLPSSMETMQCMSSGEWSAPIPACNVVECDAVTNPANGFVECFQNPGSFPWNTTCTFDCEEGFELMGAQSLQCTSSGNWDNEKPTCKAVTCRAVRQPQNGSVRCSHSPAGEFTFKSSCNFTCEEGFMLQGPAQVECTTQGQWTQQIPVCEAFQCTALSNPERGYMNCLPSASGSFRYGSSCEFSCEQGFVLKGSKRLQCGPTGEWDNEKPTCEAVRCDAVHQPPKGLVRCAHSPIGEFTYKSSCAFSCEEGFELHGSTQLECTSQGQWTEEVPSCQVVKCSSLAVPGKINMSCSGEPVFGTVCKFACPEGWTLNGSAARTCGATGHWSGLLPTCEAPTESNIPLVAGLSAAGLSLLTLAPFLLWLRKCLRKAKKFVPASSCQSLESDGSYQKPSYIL

Nc1nc(N)nc(-c2ccccc2)n1
inactive: [1] | [2] | [3] | [4] | [5] | [6] | [7] | [8] | [9] | [10] | [11] | [12] | [13] | CD40, CD40 (gene 958) | [14] | [15]

CCCC(C)C(=O)OCC (stereo not given)
inactive: [1] | [2] | [3] | [4] | [16] | [5] | [6] | [7] | [8] | [9] | [10] | [11] | [12] | [13] | CD40, CD40 (gene 958) | [14] | [15]

C1CNCCN1
inactive: [1] | [2] | [3] | [4] | [5] | [6] | [7] | [8] | [9] | [10] | [17] | [11] | [12] | [13] | CD40, CD40 (gene 958) | [14] | [15] | [18]

O=C1CCCCCCCCCCCN1
inactive: [1] | [2] | [3] | [4] | [16] | [5] | [6] | [7] | [8] | [9] | [10] | [17] | [11] | [12] | [13] | CD40, CD40 (gene 958) | [14] | [15] | [18]
